Sampled rows, rich in hits. Any-hit rate of the full collection: about 8.9%.
HPGD block – HPGD (human) dehydrogenase inhibition; purified HPGD, NADH fluorescence kinetic, PGE2 substrate; Potency, µM, actives largely listed as inhibitors; 4.3% of 150,000 active; active = well fitted inhibition curve with a large enough effect, not every such curve was filed as active; inconclusive = small, poorly fitted or top-dose-only effect, or another doubt; inactive = no such curve, though single readings can be large or run the other way
Target sequence (P15428 whole entry, looked up): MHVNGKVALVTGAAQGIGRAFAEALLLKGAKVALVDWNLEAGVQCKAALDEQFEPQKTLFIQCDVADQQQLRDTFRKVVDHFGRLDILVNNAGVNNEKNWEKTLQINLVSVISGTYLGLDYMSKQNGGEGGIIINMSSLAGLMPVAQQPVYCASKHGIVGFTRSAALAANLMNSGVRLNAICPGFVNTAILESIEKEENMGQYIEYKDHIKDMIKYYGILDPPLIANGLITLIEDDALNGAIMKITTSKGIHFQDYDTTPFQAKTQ
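NADH formation kinetics: reaction with 30 uM PGE2 and 1 mM NAD+ (final), 20 nM enzyme, Tris-HCl pH 8 with Tween 20, after 15 min compound preincubation at room temperature. Fluorescence change, last versus first of five reads.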
NPSR antag – antagonists of human neuropeptide S receptor cAMP signaling | Q6W5P4 | CHO-NPSR cells, cAMP TR-FRET, antagonist mode | Potency, µM (doses to about 38.3 µM), actives largely listed as inhibitors | 1% of 220,000 active; note: nearly all actives have a fitted effect of over 50% in size
ALDH1A1 block – blocks purified human ALDH1A1 activity; AID 1030; Potency, µM (top dose mostly 75.3 µM), most hits filed as inhibitors; 7.3% of 220,000 active; P00352; Purified ALDH1A1, NADH fluorescence, propionaldehyde substrate; active = well fitted inhibition curve with a large enough effect, not every such curve was filed as active; inconclusive = small, poorly fitted or top-dose-only effect, or another doubt; inactive = no such curve, though single readings can be large or run the other way
Target sequence (P00352 whole entry, looked up): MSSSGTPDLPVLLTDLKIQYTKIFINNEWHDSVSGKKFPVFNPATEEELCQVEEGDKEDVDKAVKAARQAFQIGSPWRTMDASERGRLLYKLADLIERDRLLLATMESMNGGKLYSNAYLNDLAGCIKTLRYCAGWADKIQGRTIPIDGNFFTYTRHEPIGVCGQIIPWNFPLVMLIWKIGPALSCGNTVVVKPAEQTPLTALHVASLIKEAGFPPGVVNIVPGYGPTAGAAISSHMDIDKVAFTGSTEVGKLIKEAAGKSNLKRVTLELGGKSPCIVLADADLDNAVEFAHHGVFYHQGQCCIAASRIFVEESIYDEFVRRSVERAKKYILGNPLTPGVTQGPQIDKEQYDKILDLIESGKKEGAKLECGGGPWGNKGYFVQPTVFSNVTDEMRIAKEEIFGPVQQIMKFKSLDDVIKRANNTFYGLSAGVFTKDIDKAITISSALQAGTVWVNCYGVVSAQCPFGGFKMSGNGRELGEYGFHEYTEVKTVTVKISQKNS
IMPase Li cell – membrane-permeable IMPase blocker, potentiated with lithium; CHO-M1 cells, IP1 TR-FRET (IP-One), carbachol + lithium; 0.35% of 210,000 active; Potency, µM (doses to about 59.4 µM), hits mostly inhibitors;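 note: IP1 builds up when IMPase is blocked and the TR-FRET signal falls; nearly all actives have a fitted effect of over 50% in size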
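Steps: plate 2000 CHO-M1 cells per well and culture 16–30 h; add compound and lithium; incubate 30 min, 37C; add d2-IP1 tracer and Eu cryptate anti-IP1 antibody in lysis buffer; read after 10 min at room temperature.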
ALOX12 inhib – inhibitors of human 12-lipoxygenase (ALOX12); P18054; purified 12-hLO, xylenol orange hydroperoxide absorbance; Potency, µM (series often up to 57.1 µM), hits mostly inhibitors; 0.12% of 150,000 active; note: nearly all actives have a fitted effect of over 55% in size
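Purified human 12hLO (150 nM), preincubated 15 min with compound, then 40 uM arachidonic acid for 30 min, room temperature, Hepes pH 7.0 with 0.01% Triton X-100. Hydroperoxide detected by ferrous iron/xylenol orange; 573/405 nm absorbance ratio gives reaction progress.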
IMPase cell inh – membrane-permeable compound that blocks inositol monophosphatase; CHO-M1 cells, IP1 accumulation, HTRF TR-FRET ratio; inhibition (IP1 accumulation), % at 46.1 µM; 120,000 tested, under 10 active; AID 901; active = well fitted curve in the direction sought with a large enough effect in the signal ratio, not every such curve was filed as active; inconclusive = small, poorly fitted or top-dose-only effect, or a change in a side signal; inactive = no such curve, though single readings can be large or run the other way; the % refers to the signal ratio;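 note: cells stimulated with carbachol in lithium chloride buffer; higher means more IMPase inhibition seen as more IP1 and lower FRET ratio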
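The IP-One HTRF competitive assay in carbachol-stimulated CHO-M1 cells quantifies cellular IP1. Compounds spanned up to 46 uM final, and activity is expressed as AC50 from concentration-response fits of the ratio and donor data.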
Hits are given with their value; 0 = inactive; ? = inconclusive; - = no result given; ! = not confirmed by another sample; [ ] = remark or other dose. Unless noted, calls come from the whole dose curve; as a rule, active = well fitted curve in the direction sought with a large enough effect; inconclusive = small, poorly fitted or top-dose-only effect, or another doubt; inactive = no such curve, though single readings can be large; an effect the other way counts as inactive or inconclusive.

SMILES | HPGD block | NPSR antag | ALDH1A1 block | IMPase Li cell | ALOX12 inhib | IMPase cell inh
Cc1[nH][nH]c(=O)c1C(c1ccc(-c2cccc(Cl)c2)o1)c1c(C)[nH][nH]c1=O | - | 0 | - | - | - | -
N#CCSc1nc2ccccc2c2nc3ccccc3n12 | 0 | 0 | 0 | 0 | 0 | -
COc1ccccc1C1C(C(C)=O)=C(C)N=c2s/c(=C\c3cc(OC)c(OC)c(OC)c3)c(=O)n21 (centres undefined) | 0 | 0 | 0 | 0 | 0 | 0
CCOC(=O)C1CCCN(S(=O)(=O)c2ccc(NC(C)=O)cc2)C1 (centres undefined) | - | 0 | 2.82µM | 0 | - | -
CCCc1cc(=O)oc2cc(C)cc(OCc3nn[nH]n3)c12 | ? | 0 | ? | 0 | 0 | 0
COc1ccc(NC(=O)COC(=O)c2ccc(S(=O)(=O)N(C)c3ccccc3OC)cc2)c(OC)c1 | - | 0 | 7.1µM | 0 | - | -
CC(C)c1ccc(NCCC(=O)c2ccc(Br)cc2)cc1 | 0 | 0 | 3.98µM | 0 | 0 | 0
Cc1ccc(-n2c([S-])c(C(=O)NC(C)c3ccccc3)[n+]3ccccc23)cc1 (centres undefined) | - | 0 | 3.16µM | 0 | - | -
COc1ccc(NS(=O)(=O)c2ccc(Oc3cccc(C(=O)O)c3)cc2)cc1 | - | 0 | 0.708µM | 0 | - | -
Cc1cccc(OCc2nc3c4c(ncn3n2)-c2ccccc2CC42CCCC2)c1 | ? | 0 | 0 | 0 | 0 | 0
CC(C)Oc1ccc(NC(=O)C2CCCNC2=O)cc1 (centres undefined) | 0 | 0 | 0 | 0 | 0 | 0
CCCCC(=O)c1c(O)c2ccccc2oc1=O | 0 | 0 | 0 | 0 | 0 | 0
COc1ccc(/C=N/Nc2cc(N3CCCC3)nc(N3CCCC3)n2)cc1 | - | 13µM | 0 | 0 | - | -
CCOC(=O)c1cnn(-c2ncnc3sc(C)c(C)c23)c1N | 0 | 0 | 0 | 0 | 0 | 0
CC(C)COc1ccc(CSCCNC(=S)Nc2ccccc2)cc1 | 0 | 0 | 0 | 0 | 28µM | 0
O=C(Nc1nccs1)c1cc2sccc2n1Cc1ccc(F)cc1 | ? | ? | ? | ? | 0 | 0
Fc1ccc(-c2nc3ccccn3c2NCc2ccc3c(c2)OCO3)cc1 | - | 0 | ? | 0 | - | -
COCC1CCN(Cc2cn[nH]c2-c2ccc(OC)cc2F)C1 (centres undefined) | - | 0 | 0 | 0 | - | -
N#CCCSc1ncnc2c1oc1ccccc12 | 0 | ? | ? | 11µM | 0 | ?
O=C(Nc1c(Cl)cc(Cl)cc1C(=O)NCc1cccnc1)c1ccc(Cl)cc1Cl | 0 | 0 | 0 | 0 | 0 | 0
COc1ccc(C/C(C)=N/NS(=O)(=O)c2ccc(Br)cc2)cc1 | - | 0 | 2.82µM | 0 | - | -
O=C(CSc1nc(-c2ccccc2F)nc2nc[nH]c12)Nc1c(Cl)cc(Cl)cc1Cl | 0 | 5µM | 0 | ? | 0 | -
CC(C)(C)OC(=O)NCCCC[C@H](NC(=O)c1nc[nH]c1C(=O)NC1CCN(C(=O)OC(C)(C)C)CC1)C(=O)OC(C)(C)C | - | 10µM | - | - | - | -
COc1ccc(C2=NOC(C(=O)Nc3ccc(C)cc3)C2)cc1OC (centres undefined) | 0 | 0 | 0 | 0 | 0 | 0
COc1ccc(N2CCC(CNC(=O)Nc3ccccc3)C2)cc1 (centres undefined) | ? | 0 | 5µM | 0 | 0 | 0
SMILES | HPGD block | NPSR antag | ALDH1A1 block | IMPase Li cell | ALOX12 inhib | IMPase cell inh
O=C(COC(=O)c1cnc(Cl)c(Cl)c1)NCCC1=CCCCC1 | - | 0 | 13µM | 0 | - | -
O=C(O)c1ccc(-c2nc(-c3ccccc3)c(-c3cccs3)[nH]2)cc1 | - | 0 | - | - | - | -
O=C1CSC(=S)N1/N=C\c1ccc(Cl)c([N+](=O)[O-])c1 | 0 | - | 0[13.5 µM] | 0 | 0[11.4 µM] | -
Cc1cc(-c2ccccc2)nc(N(C)NC(=O)C(C)(C)C)c1S(C)(=O)=O | - | 0 | 0 | 0 | - | -
O=C(CN1CCN(S(=O)(=O)c2ccc(Br)cc2)CC1)N/N=C/c1ccc(Cl)c([N+](=O)[O-])c1 | 0 | ? | 20µM | 0 | 0 | -
Cc1cccc(Sc2ccc([N+](=O)[O-])cn2)c1 | 0 | 0 | 0 | 0 | 0 | -
O=C(Nc1nc2ccccc2[nH]1)c1ccc(S(=O)(=O)N2CCOCC2)cc1 | - | 0 | 0 | 0 | - | -
Cc1ccc(NC(=S)NC(=O)c2ccccc2)cc1NC(=S)NC(=O)c1ccccc1 | - | ? | 3.55µM | - | - | -
COc1cccc(-c2nc(N3CC(C)CC(C)C3)c3ccccc3n2)c1O (centres undefined) | 0 | 0 | 0 | 0 | 0 | 0
CCN1C(=O)CC(NNC(=O)c2ccccc2)C1=O (centres undefined) | - | 0 | - | - | - | -
COc1ccc(CCNC(=O)Cn2cnc3c2c(=O)n(C)c(=O)n3C)cc1OC | 0 | 0 | 0 | 0 | 0 | 0
O=C(Cc1coc(-c2ccc(F)cc2)n1)N1CCOCC1 | 0 | 0 | 0 | 0 | 0 | ?
Cc1cccn2c(=O)c(/C=C(\C#N)S(=O)(=O)c3ccccc3)c(N3CCC(C(N)=O)CC3)nc12 | 28µM | 0 | ? | 0 | 0 | 0
CNC(=S)N1N=C(c2ccc(Br)cc2)CC1c1ccc(Br)cc1 (centres undefined) | 0 | ? | 0 | 0 | 0 | 0
Cc1cccc(C)c1-n1c(C)cc(/C=C2\NC(=O)NC2=O)c1C | ? | 0 | 16µM | 0 | 0 | 0
CCOC(=O)CC1C(=O)NCCN1c1nc2ccc(C)cn2c(=O)c1/C=C1\SC(=S)N(C(C)CC)C1=O (centres undefined) | - | ? | 1.4µM | - | - | -
Cc1ccc(SCC(=O)N=C2NC(=O)CS2)cc1 | - | 0 | 0 | 0 | - | -
C=CCn1c(SCC(=O)Nc2sc(C)c(C)c2C(=O)OCC)nnc1-c1sc(N)nc1C | 0 | 0 | 14µM | 0 | 0 | 0
COc1ccc(NS(=O)(=O)c2cccc(Cl)c2Cl)cc1S(=O)(=O)N1CCCCC1 | 0 | 0 | 0.35µM | 0 | 0 | 0
O=c1[nH]c2ccc(N=Cc3c(O)ccc4cc(Br)ccc34)cc2[nH]1 | 0 | 0 | 1µM | 0 | 0 | -
COc1ccc(/C=N/n2c(-c3n[nH]c4c3CCC4)n[nH]c2=S)c(OC)c1OC | - | 0 | - | - | - | -
CCOC(=O)c1ccc(NC(=O)CN2CCc3ccccc3C2)cc1 | 0 | 0 | 14.1µM | 0 | 0 | 0
COc1ccccc1C(=O)NC(=S)/C=C1/N(C)c2ccccc2C1(C)C | 0 | 0 | 0 | 0 | 0 | -
Cc1ccc(NC(=O)Cn2cccc2)c(Br)c1 | 14µM | 0 | 0 | 0 | 0 | 0
O=C(O)COc1c(Cl)cc(/C=C2\NC(=O)NC2=O)cc1Br | - | 0 | 18µM | 0 | - | -
SMILES | HPGD block | NPSR antag | ALDH1A1 block | IMPase Li cell | ALOX12 inhib | IMPase cell inh
CCN1C(c2ccccc2)=C(c2ccccc2)S/C1=C/C=C1\SC(=S)N(C)C1=O | 0 | 0 | ? | 0 | 0 | 0
CCN(CC)S(=O)(=O)c1ccc2c(c1)nc(SCC(=O)N1CCOCC1)n2-c1ccccc1OC | 0 | 0 | 0 | 0 | 0 | 0
CCn1c(=S)[nH]c2c(c1=O)C(C)(C)Cc1ccccc1-2 | - | ? | 0 | 4.5µM | - | -
COc1ccc(S(=O)(=O)Nc2c(F)cccc2F)cc1 | - | 0 | 0 | 0 | - | -
Cc1nc(N)sc1C(=O)NN | - | 0 | 25.1µM | - | - | -
CC(C)(C)NC(=S)NNC(=O)c1ccc2ncccc2c1 | - | 0 | ? | 0 | - | -
COC(=O)c1ccc(N2CCCCC2)c(NS(=O)(=O)c2ccc(C)cc2)c1 | 0 | 0 | 7.94µM | 0 | 0 | 0
Cc1cccc(C(=O)Oc2ccc(/C=N/NC(=O)c3ccccc3O)cc2)c1 | 0 | 0 | ? | 0 | 0 | -
CC1CCN(c2nc3c(c(=O)n(C)c(=O)n3C)n2CCSc2nc3ccccc3s2)CC1 | 0 | 0 | ? | 0 | 0 | 0
COC(=O)c1ccccc1OCC(=O)N1CCN(c2ccc(F)cc2)CC1 | 0 | 0 | 0 | 0 | 0 | 0
Cc1cc(-c2ccco2)n(-c2ccccc2)n1 | 32µM | 0 | 1.4µM | 0 | 0 | 0
CCn1c2ccccc2c2cc(NC(=O)CNCC3CCCO3)ccc21 (centres undefined) | - | 0 | 32µM | 0 | - | -
